A short description of experiment [1]: polyglutamine-triggered caspase-3 activation inhibitors, cell-based (AID 1583). To be noted: polyglutamine-induced caspase-3 activation, cell assay; stronger effect = higher value;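 tested at 10 µM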.
Experiment [2] is described as follows: suppressors of polyQ aggregation in yeast, 75Q-TubU reporter (AID 1593). To be noted: Yeast 75Q polyglutamine aggregation reporter.
The nature of experiment [3]: rescue of polyQ-huntingtin neuronal dysfunction in worms, whole organism, C. elegans mechanosensory neurons, N-terminal huntingtin (AID 1599). To be noted: touch response, stronger effect = higher value.
Experiment [4] in a line: inhibitors of mitochondrial cytochrome c release, biochemical, purified mitochondria (AID 1603).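 Note: mouse liver mitochondria challenged with calcium chloride; signal normalized to the plate average as 100%.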 To be noted: stronger effect = lower value.
Experiment [5] in a line: inhibitors of polyQ protein aggregation (AID 1604). To be noted: polyglutamine-induced protein aggregation inhibition assay; stronger effect = higher value; tested at 2.5 µM.
Experiment [6] can be described thus: enhancers of glutamate uptake in motor neurons, MN-1 cell line (AID 1612).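 Note: tested at 1 µM final; 0% = mean of DMSO vehicle wells on each plate; positive means more glutamate uptake than control and negative means less.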 The following applies: MN-1 motor neuron cells, stronger effect = higher value.
The nature of experiment [7]: reducers of polyQ inclusions in PC12 cells, cell-based, NGF-treated PC12, GFPQ80 (AID 1614).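 Note: lower means fewer inclusions and 0 means no inclusions at all.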 The following applies: PC12 NGF-treated GFP-polyQ80 inclusion reduction.
Experiment [8] can be described thus: suppressors of polyglutamine aggregation in yeast, 75Q-TubH (AID 1616). To be noted: S. cerevisiae 75Q-TubH polyglutamine aggregation suppression; stronger effect = higher value.
The nature of experiment [9]: liver-stage malaria parasite growth inhibition, primary screen, cell-based, HepG2, luciferase luminescence, HepG2 viability (AID 624349; in the data active = parasite load remaining mostly below about 12%, no sharp cut-off; inactive = mostly above about 10%;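 note: 100% = mean of DMSO negative control wells on the same plate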). To be noted: P. berghei liver stage in HepG2, luciferase luminescence, concentration not given here; parasite load remaining: stronger effect = lower value; viability: measured here: HepG2 viability without parasites.
Experiment [10] has as its target 6-phosphogluconate dehydrogenase, decarboxylating (Homo sapiens) (UniProt P52209). Put plainly: 6PGD enzyme inhibitors, primary screen, biochemical, human, recombinant enzyme, NADPH absorbance (AID 1159550;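 active = at least 20% inhibition of 6-phosphogluconate dehydrogenase activity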). To be noted: recombinant 6PGD, NADPH absorbance 341 nm; at 10 µM; stronger effect = higher value.
Experiment [11] is described as follows: differential killing of epithelial or mesenchymal cells, primary screen, imaging, PC-3E GFP, TEM4-18 mCherry, co-culture (AID 1345086;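 active = compounds killing one labelled cell type while sparing the other, by normalised counts and ratio limits, not self-fluorescent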;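 for all read-outs here: cells exposed to compound for 72 h before imaging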;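 for red/green cell ratio (normalised): normalised mesenchymal count divided by normalised epithelial count so high means epithelial killing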). To be noted: imaging cell counts, at 1 µM; for red/green cell ratio (normalised): actives lie on both sides.
The subject of experiment [12] is Aerobactin synthetase IucA (Klebsiella pneumoniae hvKP1). Put plainly: Biochemical IucA enzyme inhibition primary screen of the Spectrum library (AID 1346200).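 Note: 100% = wells without compound and 0% = wells lacking enzyme.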 To be noted: malachite green pyrophosphate, A620, at 8 µM, stronger effect = lower value.
Experiment [13] can be described thus: sensitizers of A549 cells to miR-34 induction, primary screen, imaging, A549 dox-inducible miR-34, nuclei and caspase counts (AID 1347080;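 active = compounds whose cell count with miR-34 switched on is under 0.7 times the count with it off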). To be noted: A549 miR-34 inducible, Hoechst nuclei count, 48 h.
A short description of experiment [14]: survival rescue of mitochondrial mutant cells in low glucose, primary screen, MELAS cybrids, Rieske KO mouse fibroblasts, CellTiter-Glo (AID 1508586;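 active = mean z-score across replicates of 1.96 or higher in either the MELAS or the Rieske mutant cell line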;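 note: z relative to plate mean and SD of compound and empty wells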). For orientation: Cellular ATP, detected with luciferase, serves as a proxy for viable cell number.
In experiment [15] the target is NAD(+) hydrolase SARM1 (Homo sapiens) (UniProt Q6SZW1). Put plainly: SARM1 TIR NADase inhibitors, cell lysate, NAD-Glo luminescence (AID 1508614;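 active = compound whose remaining NAD level is above about 45 nM, limit read from the data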;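 note: higher remaining NAD means stronger inhibition of SARM1 NADase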). The following applies: SAM-TIR HEK293T lysate NADase, at 1 µM, stronger effect = higher value.
Experiment [16] deals with Mitogen-activated protein kinase 7 (Homo sapiens) (UniProt Q13164). Put plainly: ERK5 transactivation activators in reporter cells, primary screen, cell-based, HTS (AID 1508626;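 active = luciferase signal above three times the same-plate solvent-only control wells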;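 note: luciferase driven by Gal4-ERK5 fusion binding five Gal4 sites before minimal TATA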). To be noted: HeLa Gal4-ERK5 transactivation, 18 h, at 5 µM, stronger effect = higher value.
A short description of experiment [17]: circadian clock period modulators, cell-based, LOPAC library, luminescence reporter (AID 2774).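 Note: values are relative to mean of DMSO wells on each plate.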 The following applies: circadian reporter cells, at 7 µM, actives lie on both sides.
Experiment [18] in a line: hESC survival regulators, cell-based (AID 493140).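 Note: cells exposed to compounds for four days before counting.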 The following applies: human embryonic stem cell survival screen; stronger effect = higher value.
Experiment [19] is described as follows: viability rescue of complex I mutant cybrids, primary screen, cell-based, galactose medium, ATP luminescence (AID 1645843;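 active = z-score of at least 1.8 in each of two replicates, scored against plate mean and spread of sample wells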;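 note: positive z means more ATP and so rescue of galactose-driven cybrid death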). To be noted: complex I mutant cybrid cells, 72 h, stronger effect = higher value.
Setting [20] is: measured here: epithelial PC-3E GFP cell survival.
The mark [21] stands for this setting: measured here: mesenchymal TEM4-18 mCherry cell survival.
[22] abbreviates: measured here: relative caspase fold change +Dox/-Dox.
Setting [23] is: measured here: total cells with miR-34 induction, stronger effect = lower value.
Setting [24] is: measured here: total cells without miR-34 induction.
Setting [25] is: counts scaled to control wells, 1 = unselective.

Several values for one entry are separate records, joined by “and”; a condition that tells them apart may be missing. Identical values can stand only once. For some assays here: Measured potencies and affinities stand elsewhere. Activity calls are given as the source filed them. Unless noted, the rule behind the calls is not given here.

Sequence of Mitogen-activated protein kinase 7 (Homo sapiens) (Q13164 whole entry, looked up, the tested form may be a part): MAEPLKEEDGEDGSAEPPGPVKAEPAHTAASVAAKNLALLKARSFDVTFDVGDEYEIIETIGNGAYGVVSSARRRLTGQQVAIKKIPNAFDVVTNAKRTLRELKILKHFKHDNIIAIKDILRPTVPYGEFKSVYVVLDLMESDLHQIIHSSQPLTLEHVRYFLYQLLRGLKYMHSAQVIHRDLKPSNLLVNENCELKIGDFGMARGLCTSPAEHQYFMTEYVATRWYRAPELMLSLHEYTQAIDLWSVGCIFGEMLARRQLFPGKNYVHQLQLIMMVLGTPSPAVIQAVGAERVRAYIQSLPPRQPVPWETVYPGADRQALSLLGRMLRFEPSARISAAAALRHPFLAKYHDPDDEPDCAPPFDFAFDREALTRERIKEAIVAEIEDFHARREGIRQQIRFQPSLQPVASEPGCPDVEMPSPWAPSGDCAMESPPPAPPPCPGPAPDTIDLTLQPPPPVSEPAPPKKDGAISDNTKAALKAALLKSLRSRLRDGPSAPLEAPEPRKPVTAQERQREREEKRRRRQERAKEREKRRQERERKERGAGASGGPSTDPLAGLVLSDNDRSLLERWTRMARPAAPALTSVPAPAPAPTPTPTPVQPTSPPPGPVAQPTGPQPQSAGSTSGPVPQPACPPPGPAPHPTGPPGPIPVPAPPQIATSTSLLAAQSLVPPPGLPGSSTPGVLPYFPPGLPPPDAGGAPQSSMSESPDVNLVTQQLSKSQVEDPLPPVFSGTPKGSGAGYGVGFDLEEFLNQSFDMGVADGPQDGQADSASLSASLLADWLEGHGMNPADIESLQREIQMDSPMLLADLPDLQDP
Sequence of 6-phosphogluconate dehydrogenase, decarboxylating (Homo sapiens) (P52209 whole entry, looked up): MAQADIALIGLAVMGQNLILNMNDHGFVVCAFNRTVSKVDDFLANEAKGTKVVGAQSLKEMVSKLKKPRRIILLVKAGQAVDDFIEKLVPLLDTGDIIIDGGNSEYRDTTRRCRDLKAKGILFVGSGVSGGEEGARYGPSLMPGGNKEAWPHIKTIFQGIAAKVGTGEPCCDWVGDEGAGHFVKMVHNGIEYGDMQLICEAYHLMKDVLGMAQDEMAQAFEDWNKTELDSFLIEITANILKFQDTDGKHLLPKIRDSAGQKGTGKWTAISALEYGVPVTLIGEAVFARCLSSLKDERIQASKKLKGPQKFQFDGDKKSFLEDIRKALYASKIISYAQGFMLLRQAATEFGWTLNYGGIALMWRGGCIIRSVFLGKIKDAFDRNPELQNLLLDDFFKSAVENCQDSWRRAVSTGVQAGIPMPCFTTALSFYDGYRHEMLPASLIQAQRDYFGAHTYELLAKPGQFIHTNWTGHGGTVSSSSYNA
Sequence of NAD(+) hydrolase SARM1 (Homo sapiens) (Q6SZW1 whole entry, looked up, the tested form may be a part): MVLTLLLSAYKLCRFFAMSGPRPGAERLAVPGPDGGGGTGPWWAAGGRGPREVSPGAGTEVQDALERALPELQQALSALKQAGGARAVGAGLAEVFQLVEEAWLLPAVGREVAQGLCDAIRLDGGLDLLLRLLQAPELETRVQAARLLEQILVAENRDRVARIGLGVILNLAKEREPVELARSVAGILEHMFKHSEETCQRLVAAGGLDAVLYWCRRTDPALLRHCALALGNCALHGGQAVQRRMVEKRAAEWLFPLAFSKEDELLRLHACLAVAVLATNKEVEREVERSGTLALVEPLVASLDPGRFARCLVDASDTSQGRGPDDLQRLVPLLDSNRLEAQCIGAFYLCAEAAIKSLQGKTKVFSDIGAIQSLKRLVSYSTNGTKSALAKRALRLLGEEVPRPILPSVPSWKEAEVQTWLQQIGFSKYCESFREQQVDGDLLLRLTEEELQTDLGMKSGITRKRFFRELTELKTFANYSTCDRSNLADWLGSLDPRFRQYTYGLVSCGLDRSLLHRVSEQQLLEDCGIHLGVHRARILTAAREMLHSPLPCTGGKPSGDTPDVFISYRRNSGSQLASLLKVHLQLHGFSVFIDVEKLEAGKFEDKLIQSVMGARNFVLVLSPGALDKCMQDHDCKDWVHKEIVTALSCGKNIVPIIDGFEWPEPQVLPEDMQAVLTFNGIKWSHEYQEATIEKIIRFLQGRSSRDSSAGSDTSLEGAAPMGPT

With `C[C@H](N)[C@H](O)c1ccc(O)c(O)c1`, the figures for the inhibition in experiment [1] and in [10] were 6.31% and -1.74% (inactive), respectively. Further, the score in experiment [2] worked out at 1.43. In experiment [3], this molecule returned a rescue above control of 4.59. For the same molecule, in experiment [4], the cytochrome c release ratio came out at 0.9. Further, in [5], the inhibition of aggregation came out at 7.58%. In addition, the glutamate uptake change in experiment [6] was found to be 12.7%. In [7], this molecule displayed an inclusion score of 2. In experiment [8], this molecule gave an aggregation suppression score of 1.14. Further, the parasite load remaining in experiment [9] was 61.3% (inactive) and 64.5% (inactive) and 57.8% (inactive). Also, in experiment [9], the viability – broadly, a read-out of living cells in per cent, often relative to untreated cells – was 93.6% and 73.6% and 105%. Further, the red/green cell ratio (normalised) in experiment [11] is 1.17 (inactive). For the same molecule, the normalised cell number was 1.01 in experiment [11] (setting [20]) and 1.18 in [11] (setting [21]). For the same molecule, the activity remaining in experiment [12] was 102% (inactive). In addition, the fold change in experiment [13] (stronger effect = lower value) was 0.912 (inactive) and 0.869 (inactive); in [13] (setting [22]) it was 1.02 and 0.57. The cell count in experiment [13] (setting [23]) was 9300 and 11200; in experiment [13] (setting [24]), 10200 and 12900. The z-score is -0.729 (inactive) in experiment [14] (MELAS cybrid survival, CellTiter-Glo 48 h, stronger effect = higher value) and -1.14 in [14] (Rieske KO mouse fibroblast survival, CellTiter-Glo 72 h). In addition, the remaining NAD in experiment [15] was 10 nM (inactive). In addition, the luciferase signal in [16] is 16 AU (inactive).
For `C[C@H]1CCCC(=O)CCC/C=C/c2cc(O)cc(O)c2C(=O)O1`, in experiment [10], the inhibition (in general, the change of the read-out against control, counted positive when it falls) was 15.7% (inactive). The red/green cell ratio (normalised) in experiment [11] (setting [25]) was 1.02 (inactive). In addition, the values for the normalised cell number in [11] (setting [20]) and in [11] (setting [21]) were 1.02 and 1.04, respectively. Besides, the activity remaining in [12] is 103% (inactive).
In the case of `CNC(C)C(O)c1ccccc1` (stereo not drawn), the inhibition in [1] was 28.1% and 10.2%; in experiment [10], -20.1% (inactive). For the same molecule, the score in [2] was 0.95 and 1.05. Besides, the rescue above control in experiment [3] is -2.36 and -10.7. In addition, the cytochrome c release ratio in experiment [4] was 1.45 and 0.98. Besides, in [5], the inhibition of aggregation was 84.6% and 51.5%. Further, the glutamate uptake change in experiment [6] was -17.5% and 6.9%. This molecule returned an inclusion score in [7] of 2. For the same molecule, the aggregation suppression score in experiment [8] was 1.13 and 1.02. For the same molecule, the parasite load remaining in [9] was 90.9% (inactive) and 53.2% (inactive). The viability in experiment [9] is 77.9% and 114%. Besides, the red/green cell ratio (normalised) in [11] is 0.97 (inactive). The normalised cell number in experiment [11] (setting [20]) worked out at 1.05; in [11] (setting [21]), 1.03. Further, the activity remaining in [12] was 81.5% (inactive). The fold change is 0.894 (inactive) in experiment [13] (stronger effect = lower value) and 2.97 in [13] (setting [22]). The cell count in experiment [13] (setting [23]) came to 10800; in experiment [13] (setting [24]) it was 12100. For the same molecule, the remaining NAD in experiment [15] was 10 nM (inactive). The luciferase signal in [16] was 24 AU (inactive).
For `OC1CCCCC1N1CCC(c2ccccc2)CC1` (stereo not drawn), the results for the inhibition in experiment [1] and in experiment [10] were -2.9% and 1.03% (inactive), respectively. The score in [2] was found to be 1.36. The same molecule displayed a rescue above control in experiment [3] of 12.8. Further, in experiment [4], the cytochrome c release ratio worked out at 1.15. In experiment [5], this molecule returned an inhibition of aggregation of 57.4%. Moreover, the glutamate uptake change in [6] is -9.45%. Also, the inclusion score in experiment [7] came to 2. The aggregation suppression score in experiment [8] amounted to 1.46. Moreover, the period change in experiment [17] was 0.065 h (inactive). Moreover, the survival in experiment [18] was 2.42 (inactive). Moreover, the parasite load remaining in experiment [9] was 122% (inactive) and 70.2% (inactive). Also, the viability in experiment [9] was 88.2% and 106%. Further, the red/green cell ratio (normalised) in experiment [11] is 0.98 (inactive). Further, the values for the normalised cell number in experiment [11] (setting [20]) and in experiment [11] (setting [21]) were 1.07 and 1.05, respectively. In addition, the activity remaining in experiment [12] was 87.4% (inactive). Also, the fold change was 0.987 (inactive) and 1.03 (inactive) and 0.84 (inactive) in [13] (stronger effect = lower value); 1.87 and 1.57 and 4 in experiment [13] (setting [22]). The cell count in [13] (setting [23]) was 10100 and 9780 and 10400; in experiment [13] (setting [24]) it was 10200 and 9480 and 12300. In addition, the luciferase signal in experiment [16] was 60 AU (inactive). In addition, in experiment [19], the z-score was 0.03 (inactive) and 0.65 (inactive).
As to `COC1=C[C@@H]2[C@@H]3Cc4ccc(OC)c(O)c4[C@]2(CCN3C)CC1=O`, in [10], the inhibition was 2.36% (inactive). The red/green cell ratio (normalised) in [11] was 0.75 (inactive). The results for the normalised cell number in experiment [11] (setting [20]) and in experiment [11] (setting [21]) were 1.39 and 1.03, respectively. The activity remaining in experiment [12] was 94.1% (inactive). Moreover, in experiment [16], the luciferase signal is 72 AU (inactive).
`CN[C@@H]1[C@@H](O)C(OC2[C@@H](N)C[C@@H](N)[C@H](O[C@H]3O[C@H](C(C)O)[C@@H](O)[C@H](O)[C@H]3N)[C@H]2O)OC[C@]1(C)O` (stereo partly drawn): the inhibition in experiment [10] was 15.2% (inactive). In addition, in [11] (setting [25]), the red/green cell ratio (normalised) was 1.08 (inactive). Further, the normalised cell number turned out to be 0.91 in [11] (setting [20]) and 0.99 in experiment [11] (setting [21]). In experiment [12], the activity remaining was 111% (inactive).

Values taken from PubChem BioAssay.
